From PubChem BioAssay (NCI)
About 83,000 compounds went through this panel and 20% of them were active in at least one assay; those are over-represented in the sample as a whole.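 For each line, cells grew in 96-well plates with the test compound present at a single concentration for 48 hours.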 The source made the active and inactive calls. How the source made its calls: active means growth percent below 10; inactive means the rest.

How the values were obtained:
Experiment in all cases: NCI-60 one-dose screen, 48 h (100 = growth as untreated, 0 = no growth, -100 = all killed)
Conditions in all cases: 10 µM unless noted
NCI-H23 lung = system: NCI-H23 lung
NCI-H226 lung = system: NCI-H226 lung
NCI-H322M lung = system: NCI-H322M lung
HOP-62 NSCLC = system: HOP-62 NSCLC
NCI-H460 lung = system: NCI-H460 lung
HOP-92 NSCLC = system: HOP-92 NSCLC
NCI-H522 lung = system: NCI-H522 lung
A549/ATCC NSCLC = system: A549/ATCC NSCLC
786-0 renal = system: 786-0 renal
COLO 205 colon = system: COLO 205 colon
DU-145 prostate = system: DU-145 prostate
K-562 leukemia = system: K-562 leukemia
MALME-3M melanoma = system: MALME-3M melanoma
MDA-MB-231 breast = system: MDA-MB-231 breast
RXF 393 renal = system: RXF 393 renal
SF-268 CNS = system: SF-268 CNS
SF-295 CNS = system: SF-295 CNS
SF-539 CNS = system: SF-539 CNS
UACC-257 melanoma = system: UACC-257 melanoma
M14 melanoma = system: M14 melanoma

Measured: growth

OC(COc1ccccc1)CN1CCN(c2ccc(Cl)cc2)CC1 (stereo not given)
inactive: NCI-H23 lung 95% | NCI-H226 lung 95.3% | NCI-H322M lung 115% | HOP-62 NSCLC 123% | NCI-H460 lung 105% | HOP-92 NSCLC 80.5% | NCI-H522 lung 98.3% | A549/ATCC NSCLC 87.1% | 786-0 renal 102% | COLO 205 colon 99.3% | DU-145 prostate 110% | K-562 leukemia 73.8% | MALME-3M melanoma 128% | MDA-MB-231 breast 94% | RXF 393 renal 113% | SF-268 CNS 99.4% | SF-295 CNS 111% | SF-539 CNS 116% | UACC-257 melanoma 87.7% | M14 melanoma 101%

Cc1ccc(S(=O)(=O)Oc2ccc(NC(=O)c3ccc(Cl)cc3)cc2)cc1
inactive: NCI-H23 lung 102% | NCI-H226 lung 109% | NCI-H322M lung 91% | HOP-62 NSCLC 91.1% | NCI-H460 lung 103% | HOP-92 NSCLC 102% | NCI-H522 lung 83.8% | A549/ATCC NSCLC 95% | 786-0 renal 91.1% | COLO 205 colon 113% | DU-145 prostate 105% | K-562 leukemia 92.8% | MALME-3M melanoma 100% | MDA-MB-231 breast 97% | RXF 393 renal 115% | SF-268 CNS 94.4% | SF-295 CNS 93.4% | SF-539 CNS 93.7% | UACC-257 melanoma 111% | M14 melanoma 94.3%

COc1ccc(C(=O)C[C@]2(O)C(=O)Nc3c(Cl)ccc(Cl)c32)cc1
active: COLO 205 colon 7.6% | RXF 393 renal -3.05% | SF-295 CNS 4.67% | SF-539 CNS -11.6% | M14 melanoma 5.9%
inactive: NCI-H23 lung 44.3% | NCI-H226 lung 58.8% | NCI-H322M lung 47.5% | HOP-62 NSCLC 40.4% | NCI-H460 lung 10.1% | HOP-92 NSCLC 62.1% | NCI-H522 lung 13.4% | A549/ATCC NSCLC 53.4% | 786-0 renal 55.9% | DU-145 prostate 21.7% | K-562 leukemia 13.6% | MALME-3M melanoma 51.1% | MDA-MB-231 breast 49% | SF-268 CNS 61.9% | UACC-257 melanoma 63.9%

COc1ccc(N2C(=O)C(Oc3ccccc3)C2c2ccc(C)cc2)cc1 (stereo not given)
inactive: NCI-H23 lung 91% | NCI-H226 lung 114% | NCI-H322M lung 103% | HOP-62 NSCLC 104% | NCI-H460 lung 103% | HOP-92 NSCLC 66.8% | NCI-H522 lung 94.2% | A549/ATCC NSCLC 90.5% | 786-0 renal 98.5% | COLO 205 colon 107% | DU-145 prostate 113% | K-562 leukemia 95.1% | MALME-3M melanoma 93.4% | MDA-MB-231 breast 101% | RXF 393 renal 126% | SF-268 CNS 102% | SF-295 CNS 89.6% | SF-539 CNS 98.6% | UACC-257 melanoma 95.3% | M14 melanoma 93.1%

O=C(N/N=C/[C@H](O)[C@H](O)[C@H](O)CO)c1ccc(NC(=O)c2cccnc2)cc1
inactive: NCI-H23 lung 101% | NCI-H226 lung 105% | NCI-H322M lung 105% | HOP-62 NSCLC 97.5% | NCI-H460 lung 104% | HOP-92 NSCLC 103% | NCI-H522 lung 92.7% | A549/ATCC NSCLC 99.8% | 786-0 renal 105% | COLO 205 colon 112% | DU-145 prostate 111% | K-562 leukemia 105% | MALME-3M melanoma 108% | MDA-MB-231 breast 94.5% | RXF 393 renal 107% | SF-268 CNS 98.6% | SF-295 CNS 101% | SF-539 CNS 98.5% | UACC-257 melanoma 99.8% | M14 melanoma 102%

NC[C@@H]1O[C@H](O[C@@H]2[C@@H](CO)OC(O[C@@H]3[C@@H](O)[C@H](N)C[C@H](N)[C@H]3OC3O[C@H](CN)[C@@H](O)[C@H](O)[C@H]3N)[C@@H]2O)[C@H](N)[C@@H](O)[C@@H]1O (stereo not given in full)
inactive: NCI-H23 lung 100% | NCI-H226 lung 109% | NCI-H322M lung 120% | HOP-62 NSCLC 115% | NCI-H460 lung 105% | HOP-92 NSCLC 125% | NCI-H522 lung 111% | A549/ATCC NSCLC 105% | 786-0 renal 101% | COLO 205 colon 115% | DU-145 prostate 112% | K-562 leukemia 113% | MALME-3M melanoma 105% | MDA-MB-231 breast 104% | RXF 393 renal 114% | SF-268 CNS 113% | SF-295 CNS 107% | SF-539 CNS 89.3% | UACC-257 melanoma 106% | M14 melanoma 104%

Cc1c(C(=O)NCCN2CCOCC2)cn2ncnc(Oc3ccc(NC(=O)Nc4ccc(Cl)c(C(F)(F)F)c4)cc3)c12
active: NCI-H460 lung 3.24% | HOP-92 NSCLC 7.32% | NCI-H522 lung 5.61% | COLO 205 colon -25.4% | K-562 leukemia 4.96% | MALME-3M melanoma -4.42% | MDA-MB-231 breast 7.21% | RXF 393 renal -26.8% | SF-295 CNS -29.3% | SF-539 CNS -2.93% | M14 melanoma 3.71%
inactive: NCI-H23 lung 13.9% | NCI-H226 lung 34.2% | NCI-H322M lung 73.8% | HOP-62 NSCLC 20.5% | A549/ATCC NSCLC 13.4% | 786-0 renal 12.3% | DU-145 prostate 42.3% | SF-268 CNS 29% | UACC-257 melanoma 24.3%

O=C(CCN1C(=O)/C(=C/c2ccc(O)cc2)SC1=S)Nc1ccccc1
inactive: NCI-H23 lung 91.9% | NCI-H226 lung 90.9% | NCI-H322M lung 95% | HOP-62 NSCLC 85.9% | NCI-H460 lung 106% | HOP-92 NSCLC 89.6% | NCI-H522 lung 80.1% | A549/ATCC NSCLC 93.3% | 786-0 renal 105% | COLO 205 colon 125% | DU-145 prostate 110% | K-562 leukemia 81.8% | MALME-3M melanoma 95.4% | MDA-MB-231 breast 91.1% | RXF 393 renal 103% | SF-268 CNS 93.5% | SF-295 CNS 91% | SF-539 CNS 97.8% | UACC-257 melanoma 104% | M14 melanoma 97.4%
